Reference: publication PMC7862700, “An all-to-all approach to the identification of sequence-specific readers for epigenetic DNA modifications on cytosine”

Experiments:
Assay in all cases: DAPPL (digital affinity profiling via proximity ligation, sequencing); 10 mM Tris-HCl pH 7.5, 50 mM NaCl, 1 mM DTT, 4% glycerol, room temperature, 30 min; GST-TFs on glutathione beads, 16-mer random dsDNA library, 0.1% formaldehyde crosslink after washing; high values mean tight binding
Settings in all cases: protein: recombinant; tags: N-terminal GST; dsDNA, one strand shown
ERG = biological target: T1, ERG (Homo sapiens, UniProt P11308 1-479)
T1 sequence: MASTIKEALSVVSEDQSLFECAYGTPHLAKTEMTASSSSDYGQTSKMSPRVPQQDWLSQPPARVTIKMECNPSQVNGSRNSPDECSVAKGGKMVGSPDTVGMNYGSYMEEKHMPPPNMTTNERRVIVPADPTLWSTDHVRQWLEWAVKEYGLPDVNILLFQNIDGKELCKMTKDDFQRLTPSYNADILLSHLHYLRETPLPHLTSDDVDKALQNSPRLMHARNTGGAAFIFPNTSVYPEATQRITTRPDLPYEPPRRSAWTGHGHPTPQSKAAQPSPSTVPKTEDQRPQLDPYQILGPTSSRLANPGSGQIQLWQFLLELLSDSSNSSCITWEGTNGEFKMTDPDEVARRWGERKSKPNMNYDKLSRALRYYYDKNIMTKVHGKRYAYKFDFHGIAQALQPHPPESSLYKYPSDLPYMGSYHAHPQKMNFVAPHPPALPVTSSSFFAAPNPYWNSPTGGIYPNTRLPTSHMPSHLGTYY
Outline: (§1)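 Human transcription factors were made in yeast as GST fusions, captured on glutathione beads and barcoded with DNA. With a tag-only sample included, the pool was incubated with 200 nmole of a random double-stranded 16-mer DNA library in Tris/NaCl/DTT/glycerol buffer at room temperature for 30 min, then crosslinked with 0.1% formaldehyde after washing, ligated by proximity, amplified and sequenced. For binding signal, each hexamer's read frequency for a factor is divided by its frequency for the tag-only sample.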

ELF1 = ELF1 (Homo sapiens, UniProt P32519 1-619)
Sequence of ELF1 (P32519 whole entry): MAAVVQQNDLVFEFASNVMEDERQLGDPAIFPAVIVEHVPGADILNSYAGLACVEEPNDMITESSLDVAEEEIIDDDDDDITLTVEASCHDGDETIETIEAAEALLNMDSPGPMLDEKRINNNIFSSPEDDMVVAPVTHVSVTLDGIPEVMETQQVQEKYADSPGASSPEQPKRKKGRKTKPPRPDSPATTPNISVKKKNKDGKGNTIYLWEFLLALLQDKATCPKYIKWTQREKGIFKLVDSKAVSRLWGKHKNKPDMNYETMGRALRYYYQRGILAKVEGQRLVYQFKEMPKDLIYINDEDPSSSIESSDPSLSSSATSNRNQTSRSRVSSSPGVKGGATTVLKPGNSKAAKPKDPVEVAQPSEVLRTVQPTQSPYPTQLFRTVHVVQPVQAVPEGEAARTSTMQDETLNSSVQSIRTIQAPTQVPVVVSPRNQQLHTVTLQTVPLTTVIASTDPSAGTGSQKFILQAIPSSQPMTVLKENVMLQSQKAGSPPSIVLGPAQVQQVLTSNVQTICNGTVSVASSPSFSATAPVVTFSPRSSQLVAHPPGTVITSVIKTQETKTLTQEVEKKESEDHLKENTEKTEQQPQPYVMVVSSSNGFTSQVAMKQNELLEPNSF
Outline: as §1

EHF = biological target: T2, EHF (Homo sapiens, UniProt Q9NZC4 1-300)
T2 sequence: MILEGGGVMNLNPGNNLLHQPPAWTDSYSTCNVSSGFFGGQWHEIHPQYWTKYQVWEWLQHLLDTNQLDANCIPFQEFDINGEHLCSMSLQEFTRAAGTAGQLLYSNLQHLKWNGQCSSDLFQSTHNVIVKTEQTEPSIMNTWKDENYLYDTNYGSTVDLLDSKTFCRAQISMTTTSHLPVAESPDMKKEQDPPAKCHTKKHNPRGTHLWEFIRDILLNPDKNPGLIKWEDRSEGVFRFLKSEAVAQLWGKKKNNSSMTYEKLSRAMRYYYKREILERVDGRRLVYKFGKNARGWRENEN
Outline: as §1

ETV5 = ETV5 (Homo sapiens, UniProt P41161 1-510)
Sequence of ETV5 (P41161 whole entry): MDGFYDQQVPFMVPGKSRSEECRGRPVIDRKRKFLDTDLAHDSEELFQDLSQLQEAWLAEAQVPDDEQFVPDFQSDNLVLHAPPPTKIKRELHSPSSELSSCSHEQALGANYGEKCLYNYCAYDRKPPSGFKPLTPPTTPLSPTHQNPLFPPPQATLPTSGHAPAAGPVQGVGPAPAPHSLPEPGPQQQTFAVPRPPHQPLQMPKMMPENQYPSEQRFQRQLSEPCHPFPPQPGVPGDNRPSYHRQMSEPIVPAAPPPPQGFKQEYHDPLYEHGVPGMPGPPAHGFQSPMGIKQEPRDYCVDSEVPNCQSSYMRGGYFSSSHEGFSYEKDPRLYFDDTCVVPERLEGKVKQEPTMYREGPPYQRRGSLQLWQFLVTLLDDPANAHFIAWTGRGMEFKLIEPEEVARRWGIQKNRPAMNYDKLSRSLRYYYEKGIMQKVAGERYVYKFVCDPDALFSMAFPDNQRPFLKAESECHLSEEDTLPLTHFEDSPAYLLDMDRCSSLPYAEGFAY
Outline: as §1

ELF3 = biological target: T3, ELF3 (Homo sapiens, UniProt P78545 1-371)
T3 sequence: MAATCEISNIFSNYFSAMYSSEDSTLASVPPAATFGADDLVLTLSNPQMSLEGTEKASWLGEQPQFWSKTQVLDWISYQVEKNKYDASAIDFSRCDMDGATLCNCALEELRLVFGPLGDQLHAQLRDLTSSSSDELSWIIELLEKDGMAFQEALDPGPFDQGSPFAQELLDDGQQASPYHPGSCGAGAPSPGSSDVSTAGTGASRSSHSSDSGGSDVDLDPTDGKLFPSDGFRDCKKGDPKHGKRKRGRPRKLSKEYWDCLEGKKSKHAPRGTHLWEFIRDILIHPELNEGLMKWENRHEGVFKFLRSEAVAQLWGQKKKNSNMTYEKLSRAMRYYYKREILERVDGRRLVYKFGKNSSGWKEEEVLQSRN
Outline: as §1

ETV1 = ETV1 (Homo sapiens, UniProt P50549 1-477)
Sequence of ETV1 (P50549 whole entry): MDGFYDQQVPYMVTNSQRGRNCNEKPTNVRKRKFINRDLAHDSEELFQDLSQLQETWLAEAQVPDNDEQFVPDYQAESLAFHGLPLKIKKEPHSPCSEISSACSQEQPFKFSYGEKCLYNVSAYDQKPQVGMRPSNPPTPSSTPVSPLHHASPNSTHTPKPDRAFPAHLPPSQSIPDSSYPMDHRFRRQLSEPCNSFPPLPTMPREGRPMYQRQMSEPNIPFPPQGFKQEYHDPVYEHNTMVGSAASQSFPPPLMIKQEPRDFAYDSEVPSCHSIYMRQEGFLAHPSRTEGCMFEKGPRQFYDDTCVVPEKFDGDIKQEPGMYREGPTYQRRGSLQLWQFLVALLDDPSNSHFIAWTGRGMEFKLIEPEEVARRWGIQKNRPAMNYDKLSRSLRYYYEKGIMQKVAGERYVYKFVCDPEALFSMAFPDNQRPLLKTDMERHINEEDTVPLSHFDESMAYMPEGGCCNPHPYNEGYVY
Outline: as §1

ETV7 = biological target: T4, ETV7 (Homo sapiens, UniProt Q9Y603 1-341)
T4 sequence: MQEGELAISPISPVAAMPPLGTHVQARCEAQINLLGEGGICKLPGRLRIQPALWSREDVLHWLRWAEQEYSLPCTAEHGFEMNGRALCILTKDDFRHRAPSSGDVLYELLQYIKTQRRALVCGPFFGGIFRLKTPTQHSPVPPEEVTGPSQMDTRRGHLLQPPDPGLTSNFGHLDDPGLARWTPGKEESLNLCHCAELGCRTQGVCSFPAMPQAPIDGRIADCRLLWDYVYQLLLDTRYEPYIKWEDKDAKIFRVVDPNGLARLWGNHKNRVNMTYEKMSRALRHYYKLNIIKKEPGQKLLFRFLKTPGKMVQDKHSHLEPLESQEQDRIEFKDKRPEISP
Outline: as §1

ETV3 = biological target: T5, ETV3 (Homo sapiens, UniProt P41162-2 1-143)
T5 sequence: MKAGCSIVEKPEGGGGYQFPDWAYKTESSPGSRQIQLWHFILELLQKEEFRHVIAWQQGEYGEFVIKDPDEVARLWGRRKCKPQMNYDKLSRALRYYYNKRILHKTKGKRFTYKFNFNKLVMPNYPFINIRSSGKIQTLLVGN
Outline: as §1

ETV6 = ETV6 (Homo sapiens, UniProt P41212 1-452)
Sequence of ETV6 (P41212 whole entry): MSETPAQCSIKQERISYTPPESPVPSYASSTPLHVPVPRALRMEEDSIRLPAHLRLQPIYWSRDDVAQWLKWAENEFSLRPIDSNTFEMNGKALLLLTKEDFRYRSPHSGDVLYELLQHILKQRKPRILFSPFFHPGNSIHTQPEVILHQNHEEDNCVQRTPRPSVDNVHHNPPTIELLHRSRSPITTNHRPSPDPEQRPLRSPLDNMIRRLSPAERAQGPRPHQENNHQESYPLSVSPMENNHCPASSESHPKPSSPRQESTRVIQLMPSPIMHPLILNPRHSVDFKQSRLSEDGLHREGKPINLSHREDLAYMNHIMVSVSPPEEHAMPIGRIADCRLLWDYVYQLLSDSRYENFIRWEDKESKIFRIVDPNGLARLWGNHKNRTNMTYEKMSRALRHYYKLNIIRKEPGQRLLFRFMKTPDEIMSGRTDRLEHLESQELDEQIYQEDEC
Outline: as §1

GABPA = biological target: T6, GABPA (Homo sapiens, UniProt Q06546 1-454)
T6 sequence: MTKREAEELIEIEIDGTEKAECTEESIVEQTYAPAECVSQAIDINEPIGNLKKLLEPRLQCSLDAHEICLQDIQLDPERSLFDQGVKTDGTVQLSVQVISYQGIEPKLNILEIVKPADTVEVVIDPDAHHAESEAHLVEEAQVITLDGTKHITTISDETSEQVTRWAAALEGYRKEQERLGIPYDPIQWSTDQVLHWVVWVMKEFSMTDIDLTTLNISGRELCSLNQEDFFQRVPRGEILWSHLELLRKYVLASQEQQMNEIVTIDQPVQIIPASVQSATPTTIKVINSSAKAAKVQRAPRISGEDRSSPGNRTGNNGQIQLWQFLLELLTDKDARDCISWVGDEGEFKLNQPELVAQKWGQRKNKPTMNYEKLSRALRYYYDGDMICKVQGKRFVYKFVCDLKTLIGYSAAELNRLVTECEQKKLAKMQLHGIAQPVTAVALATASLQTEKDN
Outline: as §1

ELF4 = ELF4 (Homo sapiens, UniProt Q99607 1-663)
Sequence of ELF4 (Q99607 whole entry): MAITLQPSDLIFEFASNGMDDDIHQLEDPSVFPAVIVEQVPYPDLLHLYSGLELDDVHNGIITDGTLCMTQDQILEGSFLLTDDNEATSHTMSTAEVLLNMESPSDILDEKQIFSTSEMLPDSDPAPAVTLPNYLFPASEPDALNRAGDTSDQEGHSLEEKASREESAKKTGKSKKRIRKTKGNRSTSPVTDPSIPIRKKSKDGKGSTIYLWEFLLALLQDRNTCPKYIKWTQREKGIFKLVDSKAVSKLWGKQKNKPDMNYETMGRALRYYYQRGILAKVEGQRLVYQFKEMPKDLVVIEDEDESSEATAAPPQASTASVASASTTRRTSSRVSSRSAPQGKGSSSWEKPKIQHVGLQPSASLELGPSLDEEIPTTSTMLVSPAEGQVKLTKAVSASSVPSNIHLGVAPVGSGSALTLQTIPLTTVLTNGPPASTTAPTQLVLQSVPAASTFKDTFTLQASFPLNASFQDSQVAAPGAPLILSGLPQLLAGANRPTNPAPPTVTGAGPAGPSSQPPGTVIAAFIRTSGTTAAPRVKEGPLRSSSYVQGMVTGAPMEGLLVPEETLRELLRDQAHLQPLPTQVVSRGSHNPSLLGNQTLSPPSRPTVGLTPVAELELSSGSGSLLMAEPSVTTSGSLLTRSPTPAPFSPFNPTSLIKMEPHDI
Outline: as §1

ELK4 = biological target: T7, ELK4 (Homo sapiens, UniProt P28324-2 1-405)
T7 sequence: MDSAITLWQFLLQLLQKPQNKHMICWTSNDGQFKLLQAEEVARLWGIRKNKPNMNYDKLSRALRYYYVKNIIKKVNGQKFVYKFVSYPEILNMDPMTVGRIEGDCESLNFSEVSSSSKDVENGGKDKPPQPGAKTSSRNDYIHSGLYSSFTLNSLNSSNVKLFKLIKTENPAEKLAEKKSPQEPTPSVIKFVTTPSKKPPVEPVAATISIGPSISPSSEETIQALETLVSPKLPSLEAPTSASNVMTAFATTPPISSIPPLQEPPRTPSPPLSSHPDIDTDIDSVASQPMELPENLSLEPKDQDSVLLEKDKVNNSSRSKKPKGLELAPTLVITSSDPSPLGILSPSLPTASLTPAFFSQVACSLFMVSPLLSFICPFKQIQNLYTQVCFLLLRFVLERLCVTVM
Outline: as §1

ETV3L = biological target: T8, ETV3L (Homo sapiens, UniProt Q6ZN32 1-361)
T8 sequence: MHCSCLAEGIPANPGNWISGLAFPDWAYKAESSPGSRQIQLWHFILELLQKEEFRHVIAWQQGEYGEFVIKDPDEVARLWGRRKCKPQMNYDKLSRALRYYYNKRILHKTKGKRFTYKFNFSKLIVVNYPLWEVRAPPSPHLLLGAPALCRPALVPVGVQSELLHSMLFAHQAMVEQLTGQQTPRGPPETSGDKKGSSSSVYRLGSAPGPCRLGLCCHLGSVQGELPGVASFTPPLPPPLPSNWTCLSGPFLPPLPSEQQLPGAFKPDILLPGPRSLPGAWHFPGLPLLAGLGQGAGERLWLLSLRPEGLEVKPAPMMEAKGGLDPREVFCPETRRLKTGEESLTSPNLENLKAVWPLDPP
Outline: as §1

GAAACC
binding signal (ERG): 1.05 fold enrichment (6-mer frequency, TF over GST control)
binding signal (ELF1): 1.04 fold enrichment (6-mer frequency, TF over GST control)
binding signal (EHF): 1.04 fold enrichment (6-mer frequency, TF over GST control)
binding signal (ETV5): 1.05 fold enrichment (6-mer frequency, TF over GST control)
binding signal (ELF3): 1.03 fold enrichment (6-mer frequency, TF over GST control)
binding signal (ETV1): 1.02 fold enrichment (6-mer frequency, TF over GST control)
binding signal (ETV7): 1.04 fold enrichment (6-mer frequency, TF over GST control)
binding signal (ETV3): 1.02 fold enrichment (6-mer frequency, TF over GST control)
binding signal (ETV6): 1.08 fold enrichment (6-mer frequency, TF over GST control)

GTGCCC
binding signal (GABPA): 1.01 fold enrichment (6-mer frequency, TF over GST control)
binding signal (ERG): 1.08 fold enrichment (6-mer frequency, TF over GST control)
binding signal (ETV5): 1.08 fold enrichment (6-mer frequency, TF over GST control)
binding signal (ELF4): 1.03 fold enrichment (6-mer frequency, TF over GST control)
binding signal (ELK4): 1.07 fold enrichment (6-mer frequency, TF over GST control)
binding signal (ETV3L): 1 fold enrichment (6-mer frequency, TF over GST control)
binding signal (ETV7): 1.01 fold enrichment (6-mer frequency, TF over GST control)
binding signal (ETV6): 1 fold enrichment (6-mer frequency, TF over GST control)
